Mtb hypoxia rep: PubChem AID 1159583. M. tuberculosis hypoxia-regulated fluorescent reporter, fluorescence. fluorescence inhibition, % (concentration not given with the values). 300,000 tested, 0.1% active; in the data active means fluorescence inhibition mostly above about 23%, no sharp cut-off; inactive means mostly below about 17%
Mtb bLac sens: beta-lactam sensitization of Mtb H37Rv, H37Rv; M. tuberculosis H37Rv growth with meropenem, percent inhibition; AID 434955, 2010; 330,000 tested, 0.27% active; inhibition, % at 25 µM; call rule not given here;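 further: growth measured after seven days incubation then overnight dye step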
PfHsp40 rescue: rescue of yeast from PfHsp40 toxicity, primary screen, S. cerevisiae, ATP luminescence | S. cerevisiae expressing PfHsp40, growth rescue | growth rescue, % at 12.5 µM | 340,000 tested, 0.68% active; in the data active means growth rescue above about 28%, passing the limit was not always enough;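 further: yeast W303a lacking pdr1 and pdr3 grown in galactose medium; growth measured after three days at 30 °C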
RecA intein inh: Mtb RecA intein splicing inhibitors, primary screen, biochemical, fluorescence, HTS; Protein RecA (Mycobacterium tuberculosis (strain ATCC 25618 / H37Rv)), P9WHJ3; cell-free RecA intein splicing; inhibition, % (concentration not given with the values); 290,000 tested, 0.75% active; AID 2221, 2009; in the data active means inhibition above about 30%
Target sequence (P9WHJ3 whole entry, looked up): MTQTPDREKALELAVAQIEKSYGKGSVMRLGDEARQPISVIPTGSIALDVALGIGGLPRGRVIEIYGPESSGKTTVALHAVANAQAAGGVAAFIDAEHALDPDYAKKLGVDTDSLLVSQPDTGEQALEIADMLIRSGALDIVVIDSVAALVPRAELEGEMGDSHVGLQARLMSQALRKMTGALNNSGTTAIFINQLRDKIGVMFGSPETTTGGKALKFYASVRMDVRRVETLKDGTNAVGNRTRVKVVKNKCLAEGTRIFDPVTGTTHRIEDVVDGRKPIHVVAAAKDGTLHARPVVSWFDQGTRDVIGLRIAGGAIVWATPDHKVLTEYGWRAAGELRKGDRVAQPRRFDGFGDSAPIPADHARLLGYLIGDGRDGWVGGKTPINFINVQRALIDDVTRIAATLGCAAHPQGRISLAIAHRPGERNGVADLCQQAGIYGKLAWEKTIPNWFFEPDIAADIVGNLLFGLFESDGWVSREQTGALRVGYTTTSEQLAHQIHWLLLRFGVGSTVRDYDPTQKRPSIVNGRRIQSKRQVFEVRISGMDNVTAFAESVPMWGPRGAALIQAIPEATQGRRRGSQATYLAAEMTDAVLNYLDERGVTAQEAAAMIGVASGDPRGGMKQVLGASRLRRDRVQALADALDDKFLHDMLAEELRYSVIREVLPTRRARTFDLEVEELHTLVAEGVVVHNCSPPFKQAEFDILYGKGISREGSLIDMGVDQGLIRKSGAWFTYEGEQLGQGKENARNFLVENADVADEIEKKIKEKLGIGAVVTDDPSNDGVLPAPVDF
CCHF vOTU inh-1: CCHFV vOTU protease inhibitors, primary screen, biochemical, Pep-AMC substrate, fluorescence; Crimean-Congo hemorrhagic fever virus L polyprotein viral ovarian tumor (vOTU) protease …; inhibition, % at 11.5 µM; 370,000 tested, 0.55% active; AID 651958, 2012
CCHF vOTU inh-2: CCHFV vOTU protease inhibitors, confirmation, biochemical, Pep-AMC substrate, fluorescence; shares compounds with CCHF vOTU inh-1; Recombinant CCHFV vOTU; inhibition, % at 11.5 µM; 1,900 tested, 17% active; AID 686976, 2013
Each line names hits and unclear results; the compound was inactive in the other large screens (follow-up assays come after a bar, where shown). In the library only some 1.7% were active in any assay of this set; here they are far more common. Unless noted, no stated cut-off is given here; in the data, active means inhibition above about 30%; inactive means the rest.

COc1cc(C=Nn2c(C3CCCCC3)n[nH]c2=S)ccc1O	none (no result: Mtb bLac sens, PfHsp40 rescue, RecA intein inh, CCHF vOTU inh-1)
CCOc1ccc2[nH]c(SCC(=O)OC)c([N+](=O)[O-])c2c1	none
CCN(CC)CCCNC1=C(Cl)C(=O)c2ccccc2C1=O	CCHF vOTU inh-1 56 | CCHF vOTU inh-2 56
CCOc1cc(NC(=O)c2ccccn2)c(OCC)cc1NC(=O)c1ccccc1	none
O=C(O)c1ccccc1NS(=O)(=O)c1ccc(NNC(=S)Nc2ccc(OC(F)F)cc2)c([N+](=O)[O-])c1	CCHF vOTU inh-1 70 (no result: Mtb bLac sens) | CCHF vOTU inh-2 65
CC1=NN(c2cccc(F)c2)C(=O)/C1=C/c1ccc(N(C)C)cc1	none
CC(C)(C)OC(=O)N(Cc1ccccc1)Cc1cccc(OCc2cccc(NC(=O)C3CC3)c2)c1	CCHF vOTU inh-1 32.3 (no result: Mtb hypoxia rep, Mtb bLac sens, RecA intein inh) | CCHF vOTU inh-2 inactive
CC1(C)c2[nH]c3ccccc3c2CC2C(=O)N(Cc3ccc(F)cc3)C(=O)N21 (stereo unspecified)	none (no result: Mtb bLac sens, PfHsp40 rescue, RecA intein inh, CCHF vOTU inh-1)
CCCc1cc(=O)[nH]c(SCC(=O)Nc2cc(S(=O)(=O)N(CC)c3ccccc3)ccc2Cl)n1	CCHF vOTU inh-1 35.5 (no result: RecA intein inh) | CCHF vOTU inh-2 inactive
O=C(N/N=C/c1cc(Br)ccc1O)c1cccc(N2CCCC2=O)c1	CCHF vOTU inh-1 32 (no result: Mtb hypoxia rep) | CCHF vOTU inh-2 inactive
S=c1[nH]nc(C2CCCCC2)n1/N=C/C=C/c1ccccc1	CCHF vOTU inh-1 32 (no result: Mtb hypoxia rep) | CCHF vOTU inh-2 inactive
C=CCNC(=S)NN=Cc1cn(C)c2ccccc12	none (no result: Mtb bLac sens, PfHsp40 rescue, RecA intein inh, CCHF vOTU inh-1)
COc1cccc(/C=N/Nc2nnc(C)n2N)c1OCc1ccccc1Cl	CCHF vOTU inh-1 75.3 (no result: Mtb hypoxia rep) | CCHF vOTU inh-2 inactive
CCOC(=O)[C@]12CCCC=C1N(CCc1ccc(OC)c(OC)c1)C(=O)[C@H](CC(=O)N1CCCC1)C2	CCHF vOTU inh-1 32.6 (no result: Mtb hypoxia rep, Mtb bLac sens, PfHsp40 rescue, RecA intein inh) | CCHF vOTU inh-2 inactive
COc1ccc(O)c(/C=N/NC(=O)c2cccc(N3CCCC3=O)c2)c1	none (no result: Mtb hypoxia rep)
CCOc1cc(C=NNc2nnc(C)n2N)ccc1OC(C)=O	none (no result: Mtb bLac sens, PfHsp40 rescue, RecA intein inh, CCHF vOTU inh-1)
COc1ccccc1NC(=O)COC(=O)c1cc2ccccc2cc1O	none (no result: RecA intein inh)
COc1ccc(/C=N/Nc2nnc(C)n2N)cc1OC(C)=O	CCHF vOTU inh-1 93.0 (no result: Mtb hypoxia rep) | CCHF vOTU inh-2 inactive
COc1ccc(/C=N/Nc2nnc(C)n2N)cc1OC	CCHF vOTU inh-1 91.2 (no result: Mtb hypoxia rep) | CCHF vOTU inh-2 inactive
CN(C)C(CNC(=O)c1ccc(NS(=O)(=O)c2ccc(F)c(F)c2)cc1)c1ccccc1 (stereo unspecified)	none
S=C(Nc1ccc(Cl)c(Cl)c1)N1CCCC1	none
C=CCOC(=O)c1cc(-c2ccc(/C=C3\C(=O)NC(=O)C(C#N)=C3C)o2)ccc1Cl	PfHsp40 rescue inconclusive, CCHF vOTU inh-1 33 (no result: Mtb bLac sens, RecA intein inh) | CCHF vOTU inh-2 inactive
COC(=O)C1=C(C)NC(C)=C(C(=O)OC)C1c1ccc(OC(=O)c2ccco2)cc1	none
C(=N\Nc1nc(-c2ccccc2)cs1)/c1ccco1	CCHF vOTU inh-1 30.9 (no result: Mtb hypoxia rep) | CCHF vOTU inh-2 inactive
CCOC(=O)c1cc2c(ccn2C)n1CC(=O)N(Cc1ccccc1)c1ccccc1	CCHF vOTU inh-1 55 (no result: Mtb hypoxia rep) | CCHF vOTU inh-2 inactive
CNCC(CC1CCCCC1)NCC(CO)NCC1(c2ccccc2)CC1 (stereo unspecified)	none (no result: Mtb bLac sens, PfHsp40 rescue, RecA intein inh, CCHF vOTU inh-1)
CN1CCN(CCC(=O)NN=Cc2ccccn2)CC1	none (no result: Mtb bLac sens, PfHsp40 rescue, RecA intein inh, CCHF vOTU inh-1)
O=C(Cc1ccccc1Cl)Nc1ccc(S(=O)(=O)Nc2nccs2)cc1	none
CCCCn1c(N)c(N(CC(C)C)C(=O)c2cccs2)c(=O)[nH]c1=O	CCHF vOTU inh-1 38.9 | CCHF vOTU inh-2 inactive
CN(C)C(N)=NCCCC(N)C(=O)O (stereo unspecified)	none (no result: Mtb bLac sens, PfHsp40 rescue, RecA intein inh, CCHF vOTU inh-1)
CN(C)C(CNC(=O)c1ccc(NS(=O)(=O)c2ccc3[nH]c(=O)[nH]c3c2)cc1)c1ccccc1 (stereo unspecified)	CCHF vOTU inh-1 31.4 (no result: Mtb hypoxia rep) | CCHF vOTU inh-2 inactive
CC=C(C)C(=O)Nc1cccc(C2=NOC3(C2)CC(C(N)=O)N(C(=O)COc2ccc(Cl)cc2)C3)c1 (stereo unspecified)	none (no result: Mtb bLac sens, PfHsp40 rescue, RecA intein inh, CCHF vOTU inh-1)
Cc1ccc(C(=O)NN=Cc2sc(=O)n(Cc3cccc(C(=O)O)c3)c2Cl)cc1	none (no result: Mtb bLac sens, PfHsp40 rescue, RecA intein inh, CCHF vOTU inh-1)
CC(C)NC1=C(Cl)C(=O)c2ccccc2C1=O	CCHF vOTU inh-1 59 | CCHF vOTU inh-2 60
COc1cc(C(N)=O)ccc1OCc1ccccc1	CCHF vOTU inh-1 29.9 (no result: Mtb hypoxia rep) | CCHF vOTU inh-2 inactive
N#C/C(=C/c1ccccc1)C(=O)NCc1ccccc1	none
Cc1ccc(/C=C2\NC(=S)NC2=O)cc1[N+](=O)[O-]	none
COCCN1C(=O)NC(c2cccc(C(F)(F)F)c2)C(C(=O)OC)C1C (stereo unspecified)	none (no result: Mtb bLac sens, PfHsp40 rescue, RecA intein inh, CCHF vOTU inh-1)
